The list is not random: actives were taken first. Their share in the collection is about 2.6%.
PABP1 MLLE inh – blocks PAM2 peptide binding to the PABP1 MLLE domain; P11940; GST-MLLE / FITC-PAM2 fluorescence polarization; inhibition, % at 20 µM; 360,000 compounds, 0.36% hits; AID 588489; in the data active = inhibition above about 35%, passing the limit was not always enough;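 note: plate controls were DMSO wells with GST-MLLE for no effect and wells lacking GST-MLLE protein for full effect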
Target sequence (P11940 whole entry, looked up, the tested form may be a part): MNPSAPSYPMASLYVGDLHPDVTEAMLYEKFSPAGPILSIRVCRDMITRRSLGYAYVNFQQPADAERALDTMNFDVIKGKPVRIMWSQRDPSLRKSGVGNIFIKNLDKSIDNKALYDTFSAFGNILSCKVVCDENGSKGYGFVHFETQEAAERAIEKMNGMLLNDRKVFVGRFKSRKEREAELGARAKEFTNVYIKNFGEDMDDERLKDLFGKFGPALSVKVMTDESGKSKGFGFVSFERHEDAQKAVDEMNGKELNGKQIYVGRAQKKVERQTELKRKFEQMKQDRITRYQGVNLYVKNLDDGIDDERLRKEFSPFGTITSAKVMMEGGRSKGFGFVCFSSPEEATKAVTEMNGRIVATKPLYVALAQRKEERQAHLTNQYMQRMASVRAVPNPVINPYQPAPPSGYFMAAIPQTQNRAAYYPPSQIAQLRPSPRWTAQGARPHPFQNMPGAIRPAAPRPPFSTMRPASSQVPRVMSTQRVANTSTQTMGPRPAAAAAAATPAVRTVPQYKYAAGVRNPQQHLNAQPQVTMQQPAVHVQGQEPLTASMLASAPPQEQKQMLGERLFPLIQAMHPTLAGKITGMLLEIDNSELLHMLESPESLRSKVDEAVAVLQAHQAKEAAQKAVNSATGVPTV
eIF4H inh – inhibitors of RNA binding by human eIF4H; Q15056; eIF4H fluorescence polarization binding assay; inhibition, % at 35 µM; 290,000 compounds, 0.94% hits; AID 2012;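 note: calls also rest on retests at 20 µM and on dose response follow-up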
PHOSPHO1 inh – inhibitors of human PHOSPHO1 phosphatase | recombinant PHOSPHO1, absorbance phosphatase assay | inhibition, % at 13.3 µM | 290,000 compounds, 1.1% hits | AID 1565; in the data active = inhibition above about 60%
AI-2 QS modul – Vibrio harveyi AI-2 quorum sensing modulation; AID 2094; Vibrio harveyi JMH597 AI-2 luminescence/OD600 ratio, 9 h; hits give low values; strain lacks LuxN and CqsS sensors; 0 = neutral-control median; activity change, % at 7.5 µM; 300,000 compounds, 0.4% hits; in the data active = activity change below about -75%, passing the limit was not always enough; inconclusive = no clear call, values can overlap the other calls;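 note: luminescence divided by OD600 gain over 9 h not by final OD600 alone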
PABP FP inh – blocks human PABP binding to poly(A) RNA. P11940. fluorescence polarization. calls only at 35 µM. 290,000 compounds, 1% hits. AID 2014;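 note: calls also rest on retests at 20 µM and on dose response follow-up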
ABCB6 inh 2 – blocks the human ABCB6 transporter; Q9NP58; 360,000 compounds, 0.19% hits; fluorescence ratio to DMSO, % at 10 µM; K562-ABCB6 porphyrin accumulation, flow cytometry, 1 h; hits give low values;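 active = fluorescence ratio to DMSO below 75%, the collection mean minus 3 SD; inconclusive = too few cells collected in the well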;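 note: signal is porphyrin accumulated inside mitochondria; 100% equals median channel fluorescence of DMSO control wells; lower ratio means ABCB6 inhibition with less porphyrin fluorescence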
Starred values were filed as active, the others as inactive; i = inactive; ? = inconclusive; / = no result given; + = active, no number. Unless noted, the rule behind the calls is not given here.

SMILES	PABP1 MLLE inh	eIF4H inh	PHOSPHO1 inh	AI-2 QS modul	PABP FP inh	ABCB6 inh 2
OC(c1ccc(Cl)c(F)c1)c1ncc(-c2cccc(F)c2)[nH]1 (centres undefined)	-20.4	/	/	/	/	103.0
CCCCCn1c(N)c(-c2nc3ccccc3o2)c2c([N+](=O)[O-])nn(C)c(=O)c21	1.1	74.2*	-35.5	13.3	i	95.0
Fc1ccc(-c2nc3c(Cl)cc(C(F)(F)F)cn3c2Cl)cc1	42.7*	?	-3.4	-4.0	i	105.0
Cc1cc(NC(=O)C2CC(=O)OC2c2ccccc2)no1 (centres undefined)	10.3	-8.7	-0.3	15.9	i	74.0*
Cc1nc(C)c(C(=O)Nc2ncc([N+](=O)[O-])s2)o1	12.4	54.1	11.2	0.8	+	87.0
O=C(Cc1ccccc1F)c1ccc(O)cc1O	-6.6	-11.6	35.3	-3.3	i	92.0
CCCCn1nnnc1C(c1cc2ccccc2o1)N(Cc1ccccc1)Cc1ccccc1 (centres undefined)	/	/	/	/	/	93.0
COc1ccc2nc(/C(C#N)=C\c3ccc(Oc4ccc([N+](=O)[O-])cn4)cc3)[nH]c2c1	-81.7	83.9*	11.7	4.6	+	136.0
CC1(OC(=O)CCc2ccccc2)C(=O)C=C2C=C(c3ccc(C#N)cc3)N(C3CC3)C=C2C1=O (centres undefined)	-20.6	64.7	22.1	-4.4	+	105.0
CCOC(=O)N1CCN(Cc2ccccc2Cl)CC1	-0.9	-5.2	18.6	/	i	99.0
CNC(=O)COC(=O)c1cc(-c2ccco2)nc2ccccc12	-4.7	73.7*	-2.1	14.5	+	101.0
COc1cc(C(=S)N2CCC(C)CC2)ccc1O	40.0*	5.5	66.0*	5.0	i	99.0
COc1ccccc1C(=O)Nc1cc(C)on1	10.9	-6.0	4.6	/	i	97.0
O=C(O)c1ccc(-n2cccc2/C=C2/NC(=O)N(c3ccccc3)C2=O)cc1	-40.6	96.6*	-1.5	33.1	+	97.0
O=C(O)Cc1n[nH]c(=O)c2ccccc12	1.6	1.1*	-1.0	8.8	i	104.0
COc1ccc(CCn2c(C)cc(C(=O)CSc3nnnn3-c3ccccc3)c2C)cc1	-20.3	3.8	71.3*	19.9	i	88.0
CC(C)NC(=O)C1(C)CCCN1C/C=C/c1ccccc1 (centres undefined)	-3.0	/	/	/	/	104.0
O=C(O)CSc1cc(NS(=O)(=O)c2cccc([N+](=O)[O-])c2)c2ccccc2c1O	43.5*	-6.4	36.8	55.2	i	103.0
CCCCc1c(CCC)c(=N)c2ccccc2n1C	-106.7	1.6	-77.7	28.5	+	92.0
COc1ccc(-c2ccc(N3C(c4cc(OC)cc(OC)c4)=Cc4ccc(OC)cc4C3CC(C)=O)cc2)cc1 (centres undefined)	/	/	/	/	/	99.0
Cc1cc(C)nc(SCc2csc(N)n2)n1	24.4	3.0	83.5*	25.4	i	100.0
CCc1nc2c(OCc3ccc(F)c(F)c3)cccn2c1N(C)C(=O)C1CC1	2.4	/	/	/	/	96.0
CC(C)(C)c1ccc(C(=O)N2CCC2(C)C(=O)NCCC#N)cc1 (centres undefined)	-0.8	/	/	/	/	98.0
COc1ccccc1CNc1nc(NCCN2CCNC2=O)c2sccc2n1	-12.8	/	/	/	/	100.0
COc1cccc(CNC[C@H]2O[C@@H](n3ccc(N)nc3=O)[C@H](O)[C@@H]2O)c1OCc1ccc(F)cc1Cl	3.9	/	/	/	/	110.0
SMILES	PABP1 MLLE inh	eIF4H inh	PHOSPHO1 inh	AI-2 QS modul	PABP FP inh	ABCB6 inh 2
CCCCCCOC(=O)Sc1nc2ccccc2o1	-87.2	0.5	85.8*	5.9	i	94.0
Nc1ccc2oc3ccc(N)cc3c(=O)c2c1	16.3	79.0*	19.3	9.9	+	96.0
C=CCNC(=O)c1ccc(OC)cc1	3.0	-13.4	40.4	-3.7	i	99.0
CN1CCN(C(=O)Nc2ccccc2)CC1	9.7	7.5	62.9*	16.3	i	96.0
O=c1cc(N2CCc3ccccc3C2)[nH]c(=O)n1-c1ccccc1Cl	2.9	13.2	-30.2	19.2	i	102.0
c1ccc2c(c1)CCCN2Cc1nnnn1CC1CCCO1 (centres undefined)	105.6	?	-3.7	11.7	?	113.0
O=C1C2C3C=CC(C4CC34)C2C(=O)N1/N=C/c1ccc(-c2ccc(F)cc2[N+](=O)[O-])o1 (centres undefined)	18.2	126.5	23.3	11.8	i	108.0
COc1ccc(N=C2S/C(=C\c3ccc(OCC(=O)O)cc3)C(=O)N2CCc2c[nH]c3ccccc23)cc1	-10.8	88.6	-103.7	27.4	+	92.0
CC1=NN2C(=N)/C(=C\c3cc(C)n(Cc4ccccc4)c3C)C(=O)N=C2S1	-2.4	1.3	23.7	7.4	i	85.0
COc1ccc(-n2nnnc2SCC(=O)NCc2ccco2)cc1OC	-10.2	4.7	24.9	9.5	i	91.0
Cc1cc2cc(CNC(=O)c3ccc(S(=O)(=O)N(C)C)cc3)ccc2n1C	50.3*	?	22.2	14.6	i	105.0
Cc1ccc(N(C(C)C(=O)Nc2ccc(S(=O)(=O)N3CCOCC3)cc2)S(C)(=O)=O)cc1C (centres undefined)	5.7	2.0	-56.0	7.7	i	93.0
O=C(c1ccc(F)cc1)c1c[nH]c(C(=O)NCCCN2CCOCC2)c1	-4.9	-7.6	4.7	8.9	i	99.0
O=C(NCc1ccc(F)c(F)c1)C1Cc2c(-c3ccc4c(c3)OCO4)ccnc2O1 (centres undefined)	-6.3	/	/	/	/	95.0
O=C1CCC(=O)N1c1ccc(-c2nc3ccccc3s2)cc1	2.3	61.3*	56.2	14.1	i	106.0
CC(=O)Oc1ccc(N2C(=O)C3C(C2=O)C2(C)C=CC3(C)O2)cc1 (centres undefined)	/	-3.1	-9.6	/	i	/
O=C1C(=Cc2ccc(Br)o2)C(=O)c2ccccc21	23.0	89.4*	-7.9	/	+	101.0
COc1ccc(N/N=C(/N=Nc2nc(C)cc(=O)[nH]2)c2ccccc2)cc1	2.0	23.8	51.2	28.0	i	95.0
CC(=O)Nc1ccc(C(=O)NC(C)c2ccc(-n3ccnc3)cc2)cc1 (centres undefined)	17.0	-8.4	67.6*	4.1	i	102.0
CCn1c(-c2ccc3[nH]c(C)c(C)c3c2)n[nH]c1=S	-4.4	-6.7	93.5*	2.6	i	268.0
O=C(COc1ccc(-c2ccccc2)cc1)N1CCN(C(=O)c2cccnc2)CC1	-12.3	1.2	-4.9	24.1	i	99.0

High-throughput results from PubChem.
